Screening data: PubChem, NMMLSC
Shown are actives, neighbours in structure and some others; about 2.5% of the full set was active somewhere.
MEKK3 PB1 HTS – modulators (inhibitors or enhancers) of MEK5 binding to human MEKK3 PB1 domain | Q99759 | AID 1529 | 1.4% of 290,000 active | bead-based flow cytometry, Alexa488-MEK5 binding to MEKK3; actives lie on both sides; 0 = blocked by unlabeled MEK5, 100 = vehicle | binding response (% of control), % at 10 µM;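 active = binding response more than 3 SD above or below the average of its plate-row segment, actives on both sides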;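 note: Alexa488 bead fluorescence after subtracting the streptavidin-only scavenger bead signal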
MEKK2 WT-MEK5 – raises or lowers MEK5 binding to wildtype human MEKK2 PB1 domain; Q9Y2U5; bead flow cytometry, Alexa488-MEK5 binding to MEKK2 WT; actives lie on both sides; 1.1% of 290,000 active; AID 1531; binding response (% of control), % at 10 µM; in the data active = binding response below about 67% or above about 130%
MEKK2mut PB1 HTS – signal of MEK5 binding to mutant human MEKK2 PB1 domain; bead flow cytometry, Alexa488-MEK5 binding to MEKK2 mutant; percent response, % at 10 µM; 0.35% of 290,000 active; in the data active = percent response above about 24%, passing the limit was not always enough
GRK2 aptamer HTS – inhibitors of human GRK2 displacing RNA aptamer; P25098; bead flow cytometry, FAM-aptamer displacement from GRK2; inhibition of aptamer binding, % at 10 µM; 0.59% of 330,000 active;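 active = inhibition of aptamer binding above 40%, roughly 3 SD of noise, on plates passing a quality check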;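 note: median bead fluorescence of bound FAM aptamer so fluorescent compounds give negative values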
MEKK2wt confirm – raises or lowers MEK5 binding to wildtype human MEKK2, retest; shares compounds with MEKK3 PB1 HTS; bead flow cytometry, Alexa488-MEK5 binding to MEKK2 WT; actives lie on both sides; binding response (% of control), % at 10 µM; 2.4% of 5,900 active; AID 1892; in the data active = binding response below about 16% or above about 210%; inactive = in between
MEKK2mut confirm – signal of MEK5 binding to mutant human MEKK2, retest; shares compounds with MEKK3 PB1 HTS; bead flow cytometry, Alexa488-MEK5 binding to MEKK2 mutant; percent response, % at 10 µM; 2% of 5,900 active; AID 1893; in the data active = percent response mostly above about 71%, no sharp cut-off; inactive = mostly below about 38%;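 note: higher means compound restores mutant binding toward wildtype level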
MEKK3 confirm – MEKK3-MEK5 PB1 inhibition, single concentration confirmation | shares compounds with MEKK3 PB1 HTS | bead flow cytometry, Alexa488-MEK5 binding to MEKK3; hits give low values | binding response (% of control), % at 10 µM | 1.8% of 5,900 active;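 active = binding response below 72% of control, or above a set upper limit, though filed actives all read lower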;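 note: lower values mean stronger disruption of MEK5 binding to MEKK3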
Each line names hits and unclear results; the compound was inactive in the other large screens (follow-up assays come after a bar, where shown); [ ] = dose if it differs, or a comment.

COc1ccc(N=C2S/C(=C\c3ccc(Cl)c([N+](=O)[O-])c3)C(=O)N2CCN(C)C)cc1	MEKK2 WT-MEK5 182.0, MEKK2mut PB1 HTS 69.0 | MEKK2wt confirm inactive | MEKK2mut confirm inactive | MEKK3 confirm inactive
Cn1cccc1C(=O)OCC(=O)NC(=O)c1ccc(Cl)cc1	none (no result: MEKK3 PB1 HTS, MEKK2 WT-MEK5, MEKK2mut PB1 HTS)
COC(=O)CCC(=O)OC1(C)C(=O)C=C2C=C(C3CC3)N(C3CCCCC3)C=C2C1=O (stereo not drawn)	none
CCN(CC)c1ccc(/C=N/NC(=O)c2cc(C)nc3ccccc23)cc1	none
CCCCCCCCCCCCCCCC[n+]1ccc(/C=N/O)cc1	MEKK2 WT-MEK5 150 | MEKK2wt confirm 257 | MEKK2mut confirm 181 | MEKK3 confirm inactive
CCOC(=O)c1cc(NC(=O)c2ccco2)ccc1N1CCOCC1	MEKK3 PB1 HTS 27[inhibitor], MEKK2 WT-MEK5 35[inhibitor] | MEKK2wt confirm inactive | MEKK2mut confirm inactive | MEKK3 confirm inactive
CCN(CC)S(=O)(=O)c1ccc(C(=O)/C=C/c2ccc(-c3ccc([N+](=O)[O-])cc3)o2)cc1	MEKK2 WT-MEK5 37[inhibitor] | MEKK2wt confirm inactive | MEKK2mut confirm inactive | MEKK3 confirm inactive
Clc1cccc(N2CCN(Cc3ccc(Br)o3)CC2)c1	none
CCCC(=O)Nc1nc2ccc(OCC)cc2s1	none
CCOCCCNc1ccc(N2C(=O)CCCC2=O)cc1[N+](=O)[O-]	none
CCc1ccccc1Nc1cc(C(=O)NCc2ccccn2)c2ccccc2n1	MEKK3 PB1 HTS 131 | MEKK2wt confirm inactive | MEKK2mut confirm inactive | MEKK3 confirm inactive
CCN1/C(=N\N)c2cccc3cccc1c23	MEKK3 PB1 HTS 58[inhibitor], MEKK2 WT-MEK5 -8.0 | MEKK2wt confirm inactive | MEKK2mut confirm inactive | MEKK3 confirm inactive
O=C(NCCc1ccccc1)C(=O)NCC1CCCO1 (stereo not drawn)	MEKK3 PB1 HTS 12[inhibitor], MEKK2 WT-MEK5 17[inhibitor] | MEKK2wt confirm inactive | MEKK2mut confirm inactive | MEKK3 confirm inactive
Cc1ccc(C(=O)O/N=C(\N)c2ccc(Br)cc2)cc1C	MEKK3 PB1 HTS 2.0[inhibitor], MEKK2 WT-MEK5 1.0[inhibitor] | MEKK2wt confirm inactive | MEKK2mut confirm inactive | MEKK3 confirm inactive
O=C(Cc1c[nH]c2ccccc12)NCc1cccs1	MEKK3 PB1 HTS 136.0 | MEKK2wt confirm inactive | MEKK2mut confirm inactive | MEKK3 confirm inactive
COc1ccc(NC(=O)Cc2c(Sc3ccccc3)c3ccccc3n2C)cc1	MEKK3 PB1 HTS 154 | MEKK2wt confirm inactive | MEKK2mut confirm inactive | MEKK3 confirm inactive
CCc1cc2ccccc2nc1Cl	none
Nc1nc(NCc2ccccc2)nc(NCCO)c1[N+](=O)[O-]	none
Cc1ccc(S(=O)(=O)N2CCOCC2)cc1NC(=O)CSc1nnc2cc(C)c3ccccc3n12	MEKK3 PB1 HTS 141 | MEKK2wt confirm inactive | MEKK2mut confirm inactive | MEKK3 confirm inactive
CC[n+]1c(C)cc(C)n1-c1ccccc1	none
CC1CCC(NC(=O)c2ccc(NC3=NC4CS(=O)(=O)CC4S3)cc2)CC1 (stereo not drawn)	none
N#C/C(=C\C1=C(N2CCOCC2)C(=C/c2cccc([N+](=O)[O-])c2)/CC1)C(=O)Nc1ccccc1F	MEKK3 PB1 HTS 9.0[inhibitor] (no result: MEKK2 WT-MEK5) | MEKK2wt confirm inactive | MEKK2mut confirm inactive | MEKK3 confirm inactive
Cc1nn2c3ccccc3n(C)c2nc1=O	none
CSCCC(NC(=O)COc1ccccc1)C(=O)N1CC(C)OC(C)C1 (stereo not drawn)	none (no result: MEKK3 PB1 HTS, MEKK2 WT-MEK5, MEKK2mut PB1 HTS)
CCN(CC)CCCNC(=S)N(Cc1cccnc1)Cc1cc2cc(C)ccc2[nH]c1=O	none
COC(=O)NNC(=O)c1ccccc1OC	none
Cc1cc(Nc2ccc(C)c(Cl)c2)nc(N2CCOCC2)n1	MEKK3 PB1 HTS 130 | MEKK2wt confirm inactive | MEKK2mut confirm inactive | MEKK3 confirm inactive
CCOc1ccccc1N1CCN(C(=S)Nc2ccc(S(=O)(=O)Nc3ncccn3)cc2)CC1	none
